# According to the supplement of paper PMC9135407:
# Values joined by “and” are separate entries in the source; they are usually repeats but may differ in a detail not shown here. Equal values may be shown once. Where a name gives a salt, the structure may show the parent alone. Hit rate of the full screen: of about 5,800 compounds, about 620 (11%) showed activity. What follows is part of a selection rich in actives, with near analogues and random picks from the rest. Unmarked numbers belong to inactive results.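 The calls were made as follows: active = score above a cut-off or among the top three wells of a plate; in these data no inactive exceeds 0.85.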
# Test system: primary human hepatic stellate cells (donor 1)
# Assay: scaled lipid accumulation score (0 = DMSO-like, 1 = nortriptyline-like); higher = stronger HSC inactivation (lipid re-accumulation), active = hit call of the paper
# Conditions: 48 h
# [1] = library stock concentration: 3.33 mM
# [2] = library stock concentration: 10 mM
# [3] = library stock concentration: 1 mM
# [4] = library stock concentration: 400 uM
# [5] = library stock concentration: 2 mM
structure (smiles),measurement,setting,value
CCOC(=O)Nc1cc(-c2ccc(C)c(NS(C)(=O)=O)c2)nn2c(C)nnc12 [Bromosporine],scaled lipid accumulation score,[1],0.166
same,scaled lipid accumulation score,[2],0.621
CCCCCCCCCCCCCCCCOC[C@H](CO)OC(C)=O [Hexadecyl Acetyl Glycerol],scaled lipid accumulation score,[3],≤ 0
CNC(=O)c1c(F)cccc1Nc1nc(Nc2cc3c(cc2OC)CCN3C(=O)CN(C)C)nc2[nH]ccc12 [listing 1 of 2 here],scaled lipid accumulation score,[2],0.776
CNC(=O)c1c(F)cccc1Nc1nc(Nc2cc3c(cc2OC)CCN3C(=O)CN(C)C)nc2[nH]ccc12 [listing 2 of 2 here],scaled lipid accumulation score,[1],0.98 (active)
CNC(=O)c1ccccc1Nc1nc(Nc2ccc(N3CCOCC3)cc2OC)ncc1Cl,scaled lipid accumulation score,library stock concentration: 80 uM,≤ -0.016
same,scaled lipid accumulation score,[4],≤ -0.016
same,scaled lipid accumulation score,[5],≤ -0.016
same,scaled lipid accumulation score,[1],≤ 0
same,scaled lipid accumulation score,[2],≤ 0 and ≤ -0.016
O=C(c1ccc2c(c1)OCCO2)N1CCCCC1,scaled lipid accumulation score,[2],≤ -0.07
COC(=O)C1=CC[C@@]23CC[C@@H]([C@@](C)(/C=C/C=C(\C)C(=O)O)OC2=O)[C@@]3(OC(C)=O)CC1 [Pseudolaric Acid B],scaled lipid accumulation score,[3],≤ 0
CCCC[C@H](C)C[C@H](O)/C=C/[C@H]1[C@H](O)CC(=O)[C@@H]1CCCCC(CC(=O)O)OC (some centres not stated) [3-methoxy Limaprost],scaled lipid accumulation score,[3],0.012
"CCCCCC(=O)OC[C@H](CO)OC(=O)CCCCC [1,2-Dihexanoyl-sn-glycerol]",scaled lipid accumulation score,[3],0.007
CC(C)(CO)Cc1cc(C(C)(C)C)c(O)c(C(C)(C)C)c1 [listing 1 of 2 here],scaled lipid accumulation score,[2],0.861 (active)
CC(C)(C=O)Cc1cc(C(C)(C)C)c(O)c(C(C)(C)C)c1,scaled lipid accumulation score,[2],0.21 and ≤ -0.006
CC(C)(CO)Cc1cc(C(C)(C)C)c(O)c(C(C)(C)C)c1 [listing 2 of 2 here],scaled lipid accumulation score,[2],0.139
N.N.O=C([O-])C[O-].[Pt+2] [Nedaplatin],scaled lipid accumulation score,library stock concentration: 6.6 mM,0.028
CC(C)[C@@H](O)CC[C@@H](C)[C@H]1CC[C@H]2[C@@H]3CC=C4C[C@@H](O)CC[C@]4(C)[C@H]3CC[C@]12C [24(S)-hydroxycholesterol],scaled lipid accumulation score,library stock concentration: 12.4 mM,0.006
CN(C)Cc1ccc(-c2nc3cccc4c3n2CCNC4=O)cc1,scaled lipid accumulation score,[1],0.037
same,scaled lipid accumulation score,[2],0.491
COc1ccc([C@@H]2CC(=O)c3c(O)cc(O[C@@H]4O[C@H](CO)[C@@H](O)[C@H](O)[C@H]4O[C@@H]4O[C@@H](C)[C@H](O)[C@@H](O)[C@H]4O)cc3O2)cc1O [Neohesperidin],scaled lipid accumulation score,[1],≤ 0
same,scaled lipid accumulation score,[2],0.039
C[C@H](NC(=O)/C(C#N)=C/c1cccc(Br)n1)c1ccccc1,scaled lipid accumulation score,[2],0.586
C[C@H](NC(=O)C(C#N)=Cc1cccc(Br)n1)c1ccccc1,scaled lipid accumulation score,[1],1.05 (active)
CCC[C@H](NC(=O)/C(C#N)=C/c1cccc(Br)n1)c1ccccc1 [Degrasyn (WP1130)],scaled lipid accumulation score,[1],0.369
same,scaled lipid accumulation score,[2],0.703
CC(=O)OCOC(=O)CN(CC(=O)OCOC(C)=O)c1ccccc1OCCOc1ccccc1N(CC(=O)OCOC(C)=O)CC(=O)OCOC(C)=O,scaled lipid accumulation score,[1],≤ -0.009
same,scaled lipid accumulation score,[2],0.697
CC(C)C[C@H](NC(=O)[C@H]1O[C@@H]1C(=O)O)C(=O)NCCCCN=C(N)N,scaled lipid accumulation score,[1],0.177
same,scaled lipid accumulation score,[2],≤ 0 and ≤ -0.07
C=C[C@]1(C)C[C@@H](OC(=O)CSC(C)(C)CNC(=O)[C@H](N)C(C)C)[C@]2(C)[C@H](C)CC[C@]3(CCC(=O)[C@H]32)[C@@H](C)[C@@H]1O [Valnemulin HCl],scaled lipid accumulation score,[1],≤ 0
same,scaled lipid accumulation score,[2],0.491
C=C[C@]1(C)C[C@@H](OC(=O)CS[C@@H]2C[C@H]3CC[C@@H](C2)N3C)[C@]2(C)[C@H](C)CC[C@]3(CCC(=O)[C@H]32)[C@@H](C)[C@@H]1O [Retapamulin],scaled lipid accumulation score,[1],0.412
C=C[C@@]1(C)C[C@@H](OC(=O)CS[C@@H]2C[C@H]3CC[C@@H](C2)N3C)[C@@]2(C)[C@@H]3C(=O)CC[C@@]3(CC[C@@H]2C)[C@@H](C)[C@@H]1O [Retapamulin],scaled lipid accumulation score,[2],0.947 (active)
Clc1ccc(C(c2ccc(Cl)cc2)[n+]2ccn(CC(OCc3ccc(Cl)cc3Cl)c3ccc(Cl)cc3Cl)c2)cc1 (configuration not stated) [Calmidazolium chloride],scaled lipid accumulation score,[2],0.037
O=C(O)CCC(=O)O.O=C(O[C@H]1CN2CCC1CC2)N1CCc2ccccc2[C@@H]1c1ccccc1 [Solifenacin succinate],scaled lipid accumulation score,[2],1.3 (active)
O=C(O[C@H]1CN2CCC1CC2)N1CCc2ccccc2[C@@H]1c1ccccc1 [Solifenacin succinate],scaled lipid accumulation score,[1],0.293
O=C(O[C@H]1CN2CCC1CC2)N1CCc2ccccc2[C@@H]1c1ccccc1,scaled lipid accumulation score,[2],0.352
O=C(NCc1ccc(Cl)c(Cl)c1)O[C@H]1CCc2ccccc21,scaled lipid accumulation score,[3],0.061
CC/C=C\C/C=C\C/C=C\CCCCCCCC(=O)O [Linolenic acid (18:3 n-3)],scaled lipid accumulation score,[3],≤ -0.021
CC/C=C\C/C=C\C/C=C\CCCCCCCC(=O)O [.alpha.-Linolenic Acid],scaled lipid accumulation score,[3],0.009
CC(=O)O[C@H]1Cc2ccccc2N(C(N)=O)c2ccccc21,scaled lipid accumulation score,[2],≤ 0
CCCC[P+](CCCC)(CCCC)Cc1ccc(NC(=O)C(Cc2ccc3ccccc3c2)NC(=NC2CCCCC2)NC2CCCCC2)cc1 (configuration not stated),scaled lipid accumulation score,[2],0.797
CNCc1ccc(-c2cc(-c3nc(-c4ccc(S(=O)(=O)C(C)C)cc4)cnc3N)on2)cc1 [listing 1 of 2 here],scaled lipid accumulation score,[1],1.12 (active)
CNCc1ccc(-c2cc(-c3nc(-c4ccc(S(=O)(=O)C(C)C)cc4)cnc3N)on2)cc1 [listing 2 of 2 here],scaled lipid accumulation score,[2],0.254
CCCCCCCC/C=C\CCCCCCCC(=O)OCC [Oleic Acid ethyl ester],scaled lipid accumulation score,[3],0.015
O=C(CO)N1CCC(c2n[nH]c(-c3ccc(Cl)cc3)c2-c2ccncn2)CC1,scaled lipid accumulation score,[4],≤ -0.005
same,scaled lipid accumulation score,[5],≤ -0.005
same,scaled lipid accumulation score,[2],≤ -0.005
Cl.O[C@H](CNC[C@@H](O)[C@H]1CCc2cc(F)ccc2O1)[C@@H]1CCc2cc(F)ccc2O1 [Nebivolol hydrochloride],scaled lipid accumulation score,[2],0.861 (active)
OC(CNCC(O)C1CCc2cc(F)ccc2O1)C1CCc2cc(F)ccc2O1 (configuration not stated) [Nebivolol],scaled lipid accumulation score,[1],0.769
same,scaled lipid accumulation score,[2],≤ 0
CCCCCC(=O)/C=C/[C@@H]1[C@H](C/C=C\CCCC(=O)O)[C@H](O)C[C@H]1O [8-iso-15-keto Prostaglandin F2.beta.],scaled lipid accumulation score,[3],≤ 0
COC(=O)c1ccc(O)c2nc3c(C=O)c(O)cc(O)c3nc12 [Lomofungin],scaled lipid accumulation score,library stock concentration: 6.4 mM,≤ -0.006
Cn1cc(C(=O)OCC2CCN(CCNS(C)(=O)=O)CC2)c2ccccc21 [listing 1 of 2 here],scaled lipid accumulation score,[2],0.41
Cn1cc(C(=O)OCC2CCN(CCNS(C)(=O)=O)CC2)c2ccccc21 [listing 2 of 2 here],scaled lipid accumulation score,[2],0.925 (active)
COc1[nH]c2ccc(F)cc2c1C(=O)OCC1CCN(CCNS(C)(=O)=O)CC1.NS(=O)(=O)O,scaled lipid accumulation score,[2],0.298
C/C=C1\[C@H]2C=C(C)C[C@]1(N)c1ccc(=O)[nH]c1C2 [(-)-Huperzine A],scaled lipid accumulation score,library stock concentration: 20.6 mM,0.185
C/C=C1\[C@H]2C=C(C)C[C@]1(N)c1ccc(=O)[nH]c1C2,scaled lipid accumulation score,[2],≤ 0
CC(C)(C)C(=O)Nc1ccccc1 [N-Pivaloylaniline],scaled lipid accumulation score,[3],0.066
CC(C)=CCC/C(C)=C/CC/C(C)=C/CC[C@]1(C)CCc2cc(O)cc(C)c2O1 [.delta.-Tocotrienol],scaled lipid accumulation score,[3],≤ 0
CC(C)[C@@H]1NC(=O)[C@H](Cc2ccccc2)NC(=O)[C@@H](CC(=O)O)NC(=O)CNC(=O)[C@H](CCCN=C(N)N)NC1=O [Cyclo [Arg-Gly-Asp-D-Phe-Val]],scaled lipid accumulation score,library stock concentration: 8.7 mM,≤ -0.003
CN[C@H]1CC[C@@H](c2ccc(Cl)c(Cl)c2)c2ccccc21 [Sertraline hydrochloride],scaled lipid accumulation score,library stock concentration: 5.8 mM,0.777
same,scaled lipid accumulation score,[2],≤ -0.055 and 0.281 and 0.318
CN[C@H]1CC[C@@H](c2ccc(Cl)c(Cl)c2)c2ccccc21 [Sertraline] [listing 1 of 2 here],scaled lipid accumulation score,,1.23 (active)
CN[C@H]1CC[C@@H](c2ccc(Cl)c(Cl)c2)c2ccccc21 [Sertraline] [listing 2 of 2 here],scaled lipid accumulation score,[2],0.147 and 0.63
CN[C@H]1CC[C@@H](c2ccc(Cl)c(Cl)c2)c2ccccc21 [Sertraline HCl],scaled lipid accumulation score,[1],0.103
same,scaled lipid accumulation score,[2],0.033
CC(C)[C@H](NC(=O)CNC(=O)OC(C)(C)C)C(=O)N[C@H](C=O)C(C)C,scaled lipid accumulation score,library stock concentration: 14 mM,0.022
COC(=O)[C@H]1[C@H]2C[C@@H]3c4[nH]c5cc(OC)ccc5c4CCN3C[C@H]2C[C@@H](OC(=O)/C=C/c2cc(OC)c(OC)c(OC)c2)[C@@H]1OC [Rescinnamin],scaled lipid accumulation score,,0.478
CCOC(=O)Oc1c(OC)cc(C(=O)O[C@@H]2C[C@@H]3CN4CCc5c([nH]c6cc(OC)ccc56)[C@H]4C[C@@H]3[C@H](C(=O)OC)[C@H]2OC)cc1OC [Syrosingopine],scaled lipid accumulation score,,0.248
COc1ccc2c3c([nH]c2c1)[C@H]1C[C@H]2[C@H](C[C@@H](O)[C@H](OC)[C@H]2C(=O)O)CN1CC3 [Reserpinic acid hydrochloride],scaled lipid accumulation score,,≤ 0
COC(=O)[C@H]1[C@H]2C[C@@H]3c4[nH]c5cc(OC)ccc5c4CCN3C[C@H]2C[C@@H](OC(=O)c2cc(OC)c(OC)c(OC)c2)[C@@H]1OC [Reserpine] [listing 1 of 3 here],scaled lipid accumulation score,[2],1.18 (active)
COC(=O)[C@H]1[C@H]2C[C@@H]3c4[nH]c5cc(OC)ccc5c4CCN3C[C@H]2C[C@@H](OC(=O)c2cc(OC)c(OC)c(OC)c2)[C@@H]1OC [Reserpine] [listing 2 of 3 here],scaled lipid accumulation score,,≤ 0
same,scaled lipid accumulation score,[2],0.574 and 0.771
COC(=O)[C@H]1[C@H]2C[C@@H]3c4[nH]c5cc(OC)ccc5c4CCN3C[C@H]2C[C@@H](OC(=O)c2cc(OC)c(OC)c(OC)c2)[C@@H]1OC [Reserpine] [listing 3 of 3 here],scaled lipid accumulation score,[2],0.944 (active)
